# Test results from PubChem BioAssay (EPA / NIEHS).
# “And” between values parts separate entries of the source, which are not always exact repeats. Identical values can stand only once. Some structures have more than one record in an assay (separate samples or runs), and their calls can disagree. The source made the active and inactive calls. The calls were made as follows: active = hit-call score of the fitted dose curve at least 0.9, where 1 is the maximum; inactive = score below 0.9.
# Assay: ATG_TGFb_CIS: Attagene CIS-FACTORIAL HepG2 Assay for human Transforming Growth Factor (TGF) (AID 2282967)
# Conditions: HepG2 Attagene CIS TGFb reporter, mRNA transcription; actives raise or lower the signal
# Method in brief: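 HepG2 cells transiently transfected with cis-promoter-driven multiplexed reporter units; 24 h compound exposure. Reporter mRNA measured by RT-PCR, 6-FAM labeling, HpaI digestion and capillary electrophoresis; bidirectional fit versus DMSO baseline.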
SMILES,outcome,AC50
C[C@]12CC[C@@H]3c4ccc(O)cc4C[C@@H](CCCCCCCCCS(=O)CCCC(F)(F)C(F)(F)F)[C@H]3[C@@H]1CC[C@@H]2O (stereo not given in full),inactive,
COC(=O)c1cccc(C)c1S(=O)(=O)NC(=O)Nc1nc(OCC(F)(F)F)nc(N(C)C)n1,inactive,
CC1(C)C(C=C(Cl)Cl)C1C(=O)OCc1cccc(Oc2ccccc2)c1 (stereo not given),inactive,
CCC(C)OC(=O)N1CCCCC1CCO (stereo not given),inactive,
CCC(O)=C1C(=O)CC(C(=O)O)CC1=O (stereo not given),inactive,
CCOC(=O)c1ccc(O)cc1,inactive,
O=C(O)C1(C(=O)Nc2ccc(Cl)cc2Cl)CC1,inactive,
c1ccc(Nc2ccccc2)cc1,inactive,
CC(C)(c1ccc(O)cc1)c1ccc(O)cc1,inactive,43.6 µM (active)
CCCCOC(=O)[C@@H](C)Oc1ccc(Oc2ccc(C(F)(F)F)cn2)cc1,inactive,
COC(=O)c1ccccc1S(=O)(=O)NC(=O)Nc1nc(OC(F)F)cc(OC(F)F)n1,inactive,
COC(=O)c1ccc(CNS(C)(=O)=O)cc1S(=O)(=O)NC(=O)Nc1nc(OC)cc(OC)n1,inactive,
CC(C)CCCCCCc1ccc(O)cc1,inactive,
CCOC(=O)NCCOc1ccc(Oc2ccccc2)cc1,inactive,
O=C(O)c1ccccc1,inactive,
CCCN(CCC)c1c([N+](=O)[O-])cc(C(F)(F)F)c(N)c1[N+](=O)[O-],inactive,
N#CSCSc1nc2ccccc2s1,inactive,1.52 µM (active)
CCN(Cc1c(F)cccc1Cl)c1c([N+](=O)[O-])cc(C(F)(F)F)cc1[N+](=O)[O-],inactive,
CCCN(CCC)C(=O)SCC,inactive,
S=C(S)NCCNC(=S)S.[Mn+2].[S-]C([S-])=NCCN=C([S-])[S-].[Zn+2],inactive,
OB(O)O,inactive,
O=C(c1ccc(O)cc1O)c1ccc(O)cc1O,inactive,
CC(=O)S[C@@H]1CC2=CC(=O)CC[C@]2(C)[C@H]2CC[C@@]3(C)[C@@H](CC[C@@]34CCC(=O)O4)[C@H]12,inactive,
C#C[C@]1(O)CC[C@H]2[C@@H]3CCC4=CC(=O)CC[C@@H]4[C@H]3CC[C@@]21CC,inactive,
CCCCC(CC)CN1C(=O)C2C3C=CC(C3)C2C1=O (stereo not given),inactive,
CCCCOC(=O)C(C)Oc1ccc(Oc2ccc(C(F)(F)F)cn2)cc1 (stereo not given),inactive,
CCCOC(=O)c1ccc(C(=O)OCCC)nc1,inactive,
O=C(c1ccccc1)C1CCCCC1,inactive,
COc1c(Cl)ccc(Cl)c1C(=O)O,inactive,
CCSC(=O)N(CC(C)C)CC(C)C,inactive,

# Assay: ATG_VDRE_CIS: Attagene CIS-FACTORIAL HepG2 Assay for human Vitamin D Receptor Element (VDRE) (AID 2282968)
# Conditions: HepG2 VDRE cis-reporter transcription, actives raise or lower the signal
# Method in brief: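 RT-PCR/CE readout of reporter mRNA; HepG2, transient transfection, 24 h dosing; DMSO baseline; bidirectional analysis.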
SMILES,AC50,outcome
C[C@]12CC[C@@H]3c4ccc(O)cc4C[C@@H](CCCCCCCCCS(=O)CCCC(F)(F)C(F)(F)F)[C@H]3[C@@H]1CC[C@@H]2O (stereo not given in full),1 µM (active) and 1.5 µM (active),inactive
COC(=O)c1cccc(C)c1S(=O)(=O)NC(=O)Nc1nc(OCC(F)(F)F)nc(N(C)C)n1,,inactive
CC1(C)C(C=C(Cl)Cl)C1C(=O)OCc1cccc(Oc2ccccc2)c1 (stereo not given),10 µM (active),
CCC(C)OC(=O)N1CCCCC1CCO (stereo not given),46.5 µM (active),inactive
CCC(O)=C1C(=O)CC(C(=O)O)CC1=O (stereo not given),,inactive
CCOC(=O)c1ccc(O)cc1,42.8 µM (active),inactive
O=C(O)C1(C(=O)Nc2ccc(Cl)cc2Cl)CC1,,inactive
c1ccc(Nc2ccccc2)cc1,100 µM (active),inactive
CCCCOC(=O)[C@@H](C)Oc1ccc(Oc2ccc(C(F)(F)F)cn2)cc1,,inactive
COC(=O)c1ccccc1S(=O)(=O)NC(=O)Nc1nc(OC(F)F)cc(OC(F)F)n1,,inactive
COC(=O)c1ccc(CNS(C)(=O)=O)cc1S(=O)(=O)NC(=O)Nc1nc(OC)cc(OC)n1,,inactive
CC(C)CCCCCCc1ccc(O)cc1,2.96 µM (active) and 11.1 µM (active) and 10.3 µM (active),inactive
CCOC(=O)NCCOc1ccc(Oc2ccccc2)cc1,27.4 µM (active),
O=C(O)c1ccccc1,,inactive
CCCN(CCC)c1c([N+](=O)[O-])cc(C(F)(F)F)c(N)c1[N+](=O)[O-],3.57 µM (active),
N#CSCSc1nc2ccccc2s1,,inactive
CCN(Cc1c(F)cccc1Cl)c1c([N+](=O)[O-])cc(C(F)(F)F)cc1[N+](=O)[O-],1.87 µM (active),
CCCN(CCC)C(=O)SCC,,inactive
S=C(S)NCCNC(=S)S.[Mn+2].[S-]C([S-])=NCCN=C([S-])[S-].[Zn+2],30.3 µM (active) and 11.4 µM (active),inactive
OB(O)O,,inactive
O=C(c1ccc(O)cc1O)c1ccc(O)cc1O,,inactive
CC(=O)S[C@@H]1CC2=CC(=O)CC[C@]2(C)[C@H]2CC[C@@]3(C)[C@@H](CC[C@@]34CCC(=O)O4)[C@H]12,25 µM (active) [middle of 4 runs],inactive
C#C[C@]1(O)CC[C@H]2[C@@H]3CCC4=CC(=O)CC[C@@H]4[C@H]3CC[C@@]21CC,27.6 µM (active),inactive
CCCCC(CC)CN1C(=O)C2C3C=CC(C3)C2C1=O (stereo not given),23.8 µM (active),
CCCCOC(=O)C(C)Oc1ccc(Oc2ccc(C(F)(F)F)cn2)cc1 (stereo not given),,inactive
CCCOC(=O)c1ccc(C(=O)OCCC)nc1,,inactive
O=C(c1ccccc1)C1CCCCC1,42.8 µM (active),inactive
COc1c(Cl)ccc(Cl)c1C(=O)O,,inactive
CCSC(=O)N(CC(C)C)CC(C)C,,inactive
